Potency data for 32 compounds are collected here from PubChem BioAssay AID493203 (National Center for Advancing Translational Sciences (NCATS), 2011).

Inconclusive results are not listed. A call without a number means that no potency is given here. The source made the active and inactive calls. Calls come from the whole dose curve; as a rule, active = well fitted activation curve with a large enough effect; inconclusive = small, poorly fitted or top-dose-only effect; inactive = flat fitted curve, though single readings scatter.
Potency is the fitted concentration of half-maximal effect.

A short description of the experiment: qHTS Assay for NPC1 Promoter Activators: Initial hit validation from the primary screen. To be noted: Huh7 NPC1 promoter-luciferase reporter, luminescence, 24 h; series mostly up to 46.1 µM. In a few lines:
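Promoter activation measured as luciferase luminescence (Amplite reagent, 10 minutes ambient) after 24 hours' compound exposure at 37C. Cells: NPC1-luciferase Huh7, 1500 per well, reduced-serum OP-MEM I plus 10% FBS.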
Turning to `Cc1cccc(C)c1NC(=O)Nc1cccs1`, the Potency result was “inactive”. Regarding `O=C(O)CSc1nnc(-c2ccncc2)n1CCc1ccccc1`, the Potency result was “inactive”.

Take `COc1ccc(C(c2nnnn2CCc2ccccc2)N2CCN(C3CCCC3)CC2)cc1` (configuration not stated): the Potency result is “inactive”. On to `Cc1cc(C)cc(N(CC(=O)NC2CCCC2)C(=O)CNC(=O)c2ccco2)c1`, for which the Potency result is “inactive”. The value for `Cc1csc(NC(=O)CSc2nnc(-c3ccncc3)o2)n1` was 15800 nM (active); that for `COC(=O)CSc1nc2cc3c(cc2cc1C#N)OCO3` was 315 nM (active); that for `Cc1[nH]n(-c2cccc3ccccc23)c(=O)c1/C=N/c1sc2c(c1C#N)CCC2` was “inactive”. With `CCC(=O)Nc1cc(-c2cc3ccccc3oc2=O)ccc1OC`, the Potency is 1120 nM (active).

As to `Cc1ccc(N(O)C(=O)NCCCCNC(=O)N(O)c2ccc(C)cc2)cc1`, the Potency is 25000 nM (active). With `CC(=O)Nc1ccc(NC(=O)COc2ncnc3ccccc23)cc1`, the Potency entry is “inactive”. Consider `CCCCc1cc(=O)oc2cc(OCC(=O)N3CCOCC3)ccc12`, for which the Potency result was “inactive”. For `CCCN(CCC)CCCNC(=O)c1cc2cc3ccc(Cl)cc3nc2o1` the value was “inactive”; for `COc1ccccc1NC(=S)NCc1ccc(Cl)cc1`, “inactive”. For `O=C(NCC1CCCO1)C(c1ccc(F)cc1)N(Cc1ccc2c(c1)OCO2)C(=O)c1ccc(CN2CCOCC2)o1` (configuration not stated) the value was “inactive”. Turning to `COc1ccc(S(=O)(=O)NC(C(=O)NCCc2ccccn2)C(C)C)cc1` (configuration not stated), the Potency entry is “inactive”. As for `O=C(CCCOc1ccc(Cl)cc1)N1CCCCC1`, the Potency was 25000 nM (active).

Take `CCOC(=O)C1(Cc2cccc(Cl)c2)CCCN(C(=O)CCSC)C1` (configuration not stated): the Potency result was “inactive”.

Consider `COCCNC(=O)Cn1nc(-c2ccccc2)c2ccccc2c1=O`, for which the Potency entry was “inactive”. The value for `O=C(Nc1nc2ccc(F)cc2s1)c1ccc(N2CCCC2=O)cc1` was 141 nM (active); that for `CCCC(C)NC(=O)c1ccc(OCc2ccc(Cl)cc2)c(OC)c1` (configuration not stated) was “inactive”. For `Cc1ccc(NC(=O)c2cccc(N3C(=O)CCC3=O)c2)nc1`, the Potency result was “inactive”.

As to `COc1ccc(-c2csc(Nc3ncccn3)n2)cc1C`, the Potency is 250 nM (active). With `COCCn1c(SCc2ccc(C(=O)OC)o2)nc2cc(Cl)ccc2c1=O`, the Potency result is “inactive”. Take `O=C(N/N=C/c1ccc(-c2ccc(Br)cc2)o1)c1ccc2c(c1)OCO2`: the Potency entry was “inactive”. For `Cc1noc(/C=C/N(C)C)c1S(=O)(=O)N1CCCC(C(=O)N2CCCCC2)C1` (configuration not stated) the value was “inactive”; for `Cc1ccc(C(=O)NC2CCN(CC(=O)Nc3c(C)cc(C)cc3C)CC2)cc1`, “inactive”. Regarding `COc1ccc(OC)c(S(=O)(=O)N2CCN3CCCC3C2)c1` (configuration not stated), the Potency entry was “inactive”. `S=C1NCN(CCc2ccccc2)CN1Cc1ccccc1`: the Potency result is “inactive”. The value for `O=C(CCCC(=O)N(CC(=O)NC1CCCCC1)c1cccc(F)c1)Nc1ccccn1` was “inactive”; that for `CC1CCCN(S(=O)(=O)c2ccc(C(=O)Nc3nnc(-c4ccncc4)o3)cc2)C1` (configuration not stated) was “inactive”; that for `CCOc1ccc(S(=O)(=O)NCc2ccccc2)cc1C(N)=O` was “inactive”.

Take `CCOC(=O)c1ccc(-c2nnc(-c3ccc(Cl)cc3Cl)o2)cc1`: the Potency was 2500 nM (active).
